MCF10A rereplic: induces DNA re-replication in MCF 10a normal breast cells; 2.9% of 350,000 active; Potency, µM (top dose mostly 46.1 µM), for inactives: top-dose activity, positive = re-replication, hits mostly activators; AID 624296; MCF 10A DNA re-replication, Hoechst nuclear intensity, 48 h; note: % of control where 0% means no effect; nearly all actives have a fitted effect of over 50% in size
SW480 rerep: inducers of DNA re-replication in SW480 colon cancer cells; 1.8% of 340,000 active; Potency, µM (highest dose often 46.1 µM), for the others: at the highest dose re-replication activation, actives largely listed as activators; SW480 DNA re-replication, Hoechst DNA content imaging, 48 h; AID 624297; note: % of control where 0% means no effect; nearly all actives have a fitted effect of over 55% in size
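SW480 cells exposed to compounds for 48 hr at 37 C, 5% CO2, then Hoechst-stained 40 min. Nuclear DNA content imaged by fluorescence scanning (405 nm excitation, 500-530 nm emission); re-replication scored as increased high-intensity nuclei.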
PINK1 expr mod: changes PINK1 expression; 0.2% of 410,000 active; PINK1 immunofluorescence, high-content cytometry, 24 h; AID 624263; Potency, µM (highest dose often 76.6 µM), inactives show at the top dose activation (PINK1 increase), hits mostly activators; active = well fitted activation curve with a large enough effect; inconclusive = small, poorly fitted or top-dose-only effect; cell line not stated here; note: % of control where 0% means no effect; nearly all actives have a fitted effect of over 65% in size
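Cells are seeded, rested 12 hours, then given compound at five concentrations or DMSO for 24 hours. After fixation, blocking and antibody staining, PINK1 amount and mitochondrial localization are scored; CCCP serves as control.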
KB-3-1 tox: KB-3-1 parental cell cytotoxicity | KB-3-1 viability, CellTiter-Glo ATP luminescence, 72 h | Potency, µM (top dose mostly 46.1 µM), actives largely listed as cytotoxic | 1.4% of 400,000 active | AID 1347075; note: % is set by controls: 0 for no effect and ±100 for the full control effect; nearly all actives have a fitted effect of over 60% in size
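Luminescent ATP read-out (CellTiter-Glo) measures survival of drug-naive KB-3-1 cells after 72 h compound exposure at 37 °C. Titration series was screened from lowest to highest concentration, with DMSO vehicle plates as background controls.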
KB-V1 cytotox: KB-V1 MDR subline cytotoxicity | KB-V1 MDR cells viability, CellTiter-Glo, 72 h | Potency, µM (highest dose often 46.1 µM), usual class: cytotoxic | 3.4% of 400,000 active; note: % is set by controls: 0 for no effect and ±100 for the full control effect; nearly all actives have a fitted effect of over 60% in size
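Potencies derive from concentration-effect curves fitted to normalized luminescence (CellTiter-Glo) of KB-V1 cells treated for 72 h at 37 degrees C in phenol-red-free DMEM containing 10% FBS.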
* marks the source's active call; other numbers are inactive results; i = inactive; u = inconclusive; x = no result shown; [ ] = another dose, or the depositor's remark. Sampled rows, rich in hits. Any-hit rate of the full collection: about 6.7%. Unless noted, calls come from the whole dose curve; as a rule, active = well fitted curve in the direction sought with a large enough effect; inconclusive = small, poorly fitted or top-dose-only effect, or another doubt; inactive = no such curve, though single readings can be large; an effect the other way counts as inactive or inconclusive. Potency is the fitted concentration of half-maximal effect.

SMILES	MCF10A rereplic	SW480 rerep	PINK1 expr mod	KB-3-1 tox	KB-V1 cytotox
Cc1cc(C(=O)NC2CC(C)(C)Cc3c2cnn3-c2ccccc2)n(C)n1 (configuration not stated)	-2.2%	2.6%	2.6%	x	x
Cn1cc(C(=O)N/N=C/c2cccc(O)c2)ccc1=O	-3.5%	3.2%	0.5%	i	i
CSc1ccccc1NC(=O)c1cc(-c2cccnc2)nc2ccc(Br)cc12	16.4µM*	2.6%	-1.7%	u	u
O=C(Nc1ccccc1O)c1cc(S(=O)(=O)N2CCOCC2)c(Cl)cc1Cl	u	u	6.4%[38.3 µM]	i	2.91µM*
O=C(O)CCn1cc(/C=C2/NC(=S)N(c3ccccc3)C2=O)c(-c2ccccc2)n1	12.4%	-17.6%	0.1%	i	i
O=[N+]([O-])c1cccc(S(=O)(=O)Nc2ccc3cn[nH]c3c2)c1	-0.4%	-6.7%	-0.1%	i	i
COCCNc1nc(SC)nc2sc3c(c12)CCN(C)C3	0.4%	0.2%	-2.0%	i	i
CCc1ccc(S(=O)(=O)N2c3ccc(C)cc3C3CN(C)CCC32)cc1 (configuration not stated)	u	2.7%	6.0%	i	20.6µM*
COc1ccc(-c2[nH]nc3nc(N4CCN(C(=O)c5ccoc5)CC4)cc(C(F)(F)F)c23)cc1	x	x	0.8%	u	6.51µM*
CN(Cc1cccs1)c1ncnc2ccc(-c3ccc4cnn(C)c4c3)cc12	x	x	x	u	i
CCCn1c(SCC(=O)N2CCc3ccccc3C2)nc2c1c(=O)n(C)c(=O)n2C	3.0%	-2.2%	0.9%[38.3 µM]	i	3.66µM*
c1ccc(CCNc2ncnc3c2nnn3Cc2ccccc2)cc1	u	-6.0%	11.2µM*	i	i
CCCCCCn1cc(CN2CC(N3CCN(CCN(C)C)CC3)CS2(=O)=O)nn1 (configuration not stated)	x	x	-0.6%	i	i
Cc1ccc(OCC(=O)N/N=C\c2ccc(C)o2)c([N+](=O)[O-])c1	-33.9%	-19.2%	44.7µM*	i	i
Cc1ccc(Cl)cc1NS(=O)(=O)c1cc2c(cc1F)NC(=O)CC2	x	x	x	i	i
C/C(CC(=O)Nc1ccc(Cl)c(C(F)(F)F)c1)=N\NC(=O)c1ccccc1O	u	107.3%	4.6%	u	18.4µM*
COc1ccc2c(c1)c(C)cc[n+]2Cc1ccccc1	0.0%	-11.6%	1.0%	8.2µM*	i
CC(C)(C)C1CCC(CN2C(Nc3ccccc3)=NC[C@@H]2Cc2ccccc2)CC1 (some centres not stated)	4.3%	u	-1.9%	u	18.4µM*
Nc1ccc(N2CCCCC2)cc1N1CCCCC1	20.6µM*	u	15.8µM*	i	i
O=C(Nc1cccc(NC(=O)c2ccc(-c3ccc(Br)cc3)o2)c1)c1ccccc1	u	u	9.1%	i	i
COc1cccc(CNC(=O)Cc2c(C(=O)O)c(C)cn2C)c1	x	x	-0.1%	i	i
CN(C(=O)CCN1C(=O)c2ccccc2C1=O)C1CCCCC1	-9.1%	-1.9%	2.2%[38.3 µM]	i	i
COc1ccc(CC(=O)N2CCN(c3ccc(F)cc3)CC2)cc1	2.0%	-6.8%	-1.0%	i	i
O=c1[nH]c(CN2CCN(S(=O)(=O)/C=C/c3ccccc3)CC2)nc2ccccc12	28.1%	1.7%	1.8%	i	i
CCCN(CC(=O)Nc1cc(Cl)ccc1Cl)C(=O)/C=C/c1cc(OC)ccc1OC	20.6µM*	u	3.4%	i	i
SMILES	MCF10A rereplic	SW480 rerep	PINK1 expr mod	KB-3-1 tox	KB-V1 cytotox
Cc1cc(Nc2ccccc2)c2c([N+](=O)[O-])c(C)cc(C)c2n1	20.1%	-6.2%	12.9%	u	20.6µM*
Oc1cc2cc(-c3csc(-c4ccc(F)cc4)n3)ccc2[nH]1	x	x	0.2%	i	i
N#Cc1c(NC(=O)CSc2nnc(-c3ccccc3)o2)sc2c1CCCC2	5.8µM*	8.5%	15.6%[38.3 µM]	i	i
O=C(CSc1nnc(NC(=O)c2c(F)cccc2Cl)s1)Nc1ccccc1F	-3.1%	-6.0%	0.7%	i	i
CC1(C)O[C@H]2[C@@H](O1)[C@@H](C(=O)Nc1ccccc1O)O[C@@H]1OC(C)(C)O[C@@H]12	x	x	-0.8%	i	u
Cc1cccn2c(=O)c3cc(C(=O)NC4CCCCC4C)n(C)c3nc12 (configuration not stated)	14.6µM*	20.6µM*	9.0%	i	i
CC(C)n1c(O)c(N=NC(=O)CNC(=O)Cc2ccc(Cl)cc2)c2ccccc21	-16.6%	-4.1%	-1.0%	i	i
CCOC(=O)NCc1ccccc1	-30.6%	u	2.0%	i	i
COc1ccc(CCNC(=O)CCc2c(C)nc3c4cccnc4nn3c2C)cc1OC	x	x	-0.6%	i	i
CCN(CC)C(=O)c1cccc(-c2csc(C(C)(O)c3ccc(OC)cc3)n2)c1 (configuration not stated)	x	x	3.0%	11.6µM*	u
CN(Cc1ccccc1)C(=O)c1ccc(Nc2nc(C(N)Cc3ccc(C(F)(F)F)cc3)cs2)nc1 (configuration not stated)	x	x	-1.0%	u	u
CCc1ccc(-c2nc3c(=O)n(C)c(=O)nc-3n(CC)n2)cc1	x	x	-0.4%	u	u
O=C(NCC1CCCO1)c1cc(-c2ccccc2)nc2ccc(Br)cc12 (configuration not stated)	13.7%	-2.2%	10.1%	i	i
Cc1ccc(N2C(N)=C(C#N)C(c3cccs3)C3=C2CC(C)(C)CC3=O)cc1 (configuration not stated)	11.8%	u	u	u	7.31µM*
CCOC(=O)[C@]12CCCC=C1N(Cc1ccc(Cl)cc1Cl)C(=O)[C@H](CC(=O)NCC13CC4CC(CC(C4)C1)C3)C2	x	x	5.7%	u	u
CCCCNC(=O)c1nc(C2CCN(S(=O)(=O)c3ccc(F)c(F)c3)CC2)oc1-c1ccccc1	x	x	5.9%	i	i
COC(=O)c1cc(=O)n(Cc2ccco2)c(=Nc2ccc(F)cc2)s1	u	7.3%	-1.1%	u	23.1µM*
CN(C(=O)COC(=O)c1nc(Cl)c(Cl)c(Cl)c1Cl)C1CCS(=O)(=O)C1 (configuration not stated)	3.66µM*	u	-2.8%	u	u
NC1=C(Cl)C(=O)c2ccc(S(N)(=O)=O)cc2C1=O	1.46µM*	0.731µM*	-1.7%	u	u
CCOC(=O)N1CCC(NC(=O)c2ccc(Cl)cc2)CC1	-1.2%	-21.4%	0.7%	i	i
CCCc1ccc(OCC(=O)Nc2sc(C(=O)OCC)c(C)c2C(=O)OCC)cc1	x	x	0.1%	x	x
CC(C)C(C)NC(=O)COc1ccc(Sc2ccc(OCC(=O)NC(C)C(C)C)cc2)cc1 (configuration not stated)	14.6%	4.1%	2.5%	u	2.91µM*
O=C(Nc1ccc(N2CCN(C(=O)c3ccco3)CC2)c(Cl)c1)c1cc2ccccc2o1	9.2µM*	u	-2.1%	u	i

Screening data: PubChem, National Center for Advancing Translational Sciences (NCATS)
